# In the library only some 2.8% were active in any assay of this set; here they are far more common.
# HTRA1 inhibitor = HTRA1 serine protease inhibitors, primary screen, biochemical, fluorescence polarization, HTS | recombinant HTRA1, FP-rhodamine activity-based probe | actives 0.5% (n = 340,000) | inhibition, % at 5.96 µM | AID 504803, 2011; in the data active means inhibition above about 36%
# PAFAH1B2 inh = PAFAH1B2 enzyme inhibitors, primary screen, biochemical, fluorescence polarization, human; actives 1.2% (n = 340,000); Platelet-activating factor acetylhydrolase IB subunit alpha2 (Homo sapiens), P68402; inhibition, % at 3.39 µM; AID 492953, 2010; recombinant PAFAH1B2, FP-rhodamine activity probe;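 active means inhibition above the mean of all tested compounds plus 3 SD, cut at about 24% in these data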
# PAFAH2 FP inh = PAFAH2 enzyme inhibitors, primary screen, biochemical, fluorescence polarization, human | Platelet-activating factor acetylhydrolase 2, cytoplasmic (Homo sapiens), Q99487 | inhibition, % at 3.39 µM | recombinant PAFAH2, FP-rhodamine activity probe | actives 0.99% (n = 340,000);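 active means inhibition above the mean over all tested compounds plus 3 SD, cut at about 30% in these data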;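 further: inhibitors block probe labeling of enzyme so polarization drops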
# DAGLB inhibitor = DAGLB lipase inhibitors, primary screen, biochemical, fluorescence, HTS. HEK293T DAGLB membrane lysate, EnzChek fluorogenic substrate. actives 0.059% (n = 340,000). Diacylglycerol lipase-beta (Homo sapiens), Q8NCG7. inhibition, % at 5.17 µM; in the data active means inhibition above about 34%
# Target sequence (Q8NCG7 whole entry, looked up): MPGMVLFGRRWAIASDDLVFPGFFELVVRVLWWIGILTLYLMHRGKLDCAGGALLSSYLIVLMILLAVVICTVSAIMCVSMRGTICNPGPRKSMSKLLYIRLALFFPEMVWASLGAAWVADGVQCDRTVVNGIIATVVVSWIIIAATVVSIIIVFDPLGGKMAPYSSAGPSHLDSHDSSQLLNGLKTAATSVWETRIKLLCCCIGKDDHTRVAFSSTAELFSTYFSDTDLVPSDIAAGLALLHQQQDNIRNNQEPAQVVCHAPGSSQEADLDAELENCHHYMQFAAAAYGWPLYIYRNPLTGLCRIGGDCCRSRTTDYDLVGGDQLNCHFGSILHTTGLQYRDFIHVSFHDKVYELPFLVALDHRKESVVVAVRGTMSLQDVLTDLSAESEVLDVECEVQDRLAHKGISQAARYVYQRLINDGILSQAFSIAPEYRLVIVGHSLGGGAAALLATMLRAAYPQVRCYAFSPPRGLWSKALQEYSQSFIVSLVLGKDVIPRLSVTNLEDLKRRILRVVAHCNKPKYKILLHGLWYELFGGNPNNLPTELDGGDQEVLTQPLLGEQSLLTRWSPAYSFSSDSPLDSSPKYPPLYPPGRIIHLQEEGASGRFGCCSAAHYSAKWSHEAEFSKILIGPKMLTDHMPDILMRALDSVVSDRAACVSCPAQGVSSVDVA
# pPAFAH inh = pPAFAH enzyme inhibitors, primary screen, biochemical, fluorescence polarization, human. Platelet-activating factor acetylhydrolase (Homo sapiens), Q13093. recombinant pPAFAH, FP-rhodamine probe fluorescence polarization. inhibition, % at 3.39 µM. AID 463082, 2010. actives 1.5% (n = 330,000);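 active means inhibition above the mean inhibition across the screen plus 3 SD, cut at about 25% in these data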;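 further: inhibitors block binding of the rhodamine activity-based probe so polarization drops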
# PAFAH1B3 inh = PAFAH1B3 enzyme inhibitors, primary screen, biochemical, fluorescence polarization, human | recombinant PAFAH1B3, FP-rhodamine probe | inhibition, % at 3.39 µM | actives 0.28% (n = 340,000) | AID 492972, 2010;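 active means inhibition above the screen-wide average of all tested compounds plus 3 SD, cut at about 25% in these data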
# PAFAH2 FP conf = PAFAH2 enzyme inhibitors, confirmation, biochemical, fluorescence polarization, human; shares compounds with PAFAH2 FP inh; recombinant PAFAH2, FP-rhodamine activity probe; inhibition, % at 3.39 µM; actives 65% (n = 2,300);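 active means mean inhibition over three repeats above a set limit taken from the earlier primary screen, cut at about 30% in these data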;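 further: inhibitor blocks binding of rhodamine activity probe so polarization falls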
# Hits are given with their value; . = inactive; / = not tested or not shown.
SMILES,HTRA1 inhibitor,PAFAH1B2 inh,PAFAH2 FP inh,DAGLB inhibitor,pPAFAH inh,PAFAH1B3 inh,PAFAH2 FP conf
Cc1ccc(NC(=O)COC(=O)c2ccc3ncsc3c2)c(C)c1,.,/,/,.,/,/,/
O=C(COC(=O)CC1CCCC1)Nc1ccc(Cl)cn1,.,.,50,.,.,.,38
CC1C/C(=N\NC(=O)c2ccc([N+](=O)[O-])cc2)CC(C)(C)C1 (stereo not given),.,.,.,.,.,.,/
O=C(Nc1cc(S(=O)(=O)N2CCOCC2)ccc1O)c1ccco1,.,.,57.1,.,.,.,43.7
CCc1cccc(NC(=O)COC(=O)/C=C/c2cccs2)c1,.,.,73,.,.,.,78
COc1ccccc1CNC(=O)COc1cccc(-n2cnnn2)c1,.,.,.,.,.,.,/
C=CCOc1ccc(/C=C/C(=O)OCC(=O)NCC2CCCCC2)cc1,.,.,68,.,.,.,66
Cn1c(CNC(=O)c2ccccc2F)nnc1SCC(=O)c1ccccc1,.,.,.,.,.,.,/
Cc1ccc(C(=O)OCC(=O)NCCC2=CCCCC2)s1,.,.,61,.,.,.,60
CC(=O)c1cccc(NC(=O)COC(=O)c2n[nH]c3ccccc23)c1,.,.,47,.,.,.,39
CC(=O)Nc1nc(SCC(=O)Nc2nnc(C)s2)[nH]c(=O)c1NC(=O)c1cccs1,.,.,.,.,.,.,/
Cc1ccccc1OCCOc1ccccc1C=C(C#N)C#N,/,/,/,/,.,/,/
O=C(CSc1ccccc1)NCCc1ccccc1,.,.,.,.,.,.,/
Cc1cc(C)cc(NC(=O)COC(=O)c2n[nH]c3ccccc23)c1,.,.,70,.,.,.,65
Cc1ccc(C(=O)OCc2nnc(-c3ccccc3)o2)o1,.,.,44,.,.,.,33
CCOc1ccc(CNC(=O)CCS(=O)(=O)Cc2cccc(Cl)c2)cc1OC,.,.,.,.,.,.,/
CC(C)Oc1ccc(C(CC(=O)O)NC(=O)C(Sc2ccccc2)c2ccccc2)cc1 (stereo not given),/,/,/,/,.,/,/
O=c1cc(-c2ccccc2)[nH]n1-c1nc2ccccc2s1,.,.,41.8,.,.,.,47.2
O=C(O)c1cccc(S(=O)(=O)N(Cc2ccccc2)c2ccccc2Cl)c1,.,.,.,.,/,.,/
CCC(CC)NC(=O)COC(=O)c1ccc(OCC(=O)Nc2ccccc2OC)c(OC)c1,.,.,59.7,.,.,.,63.4
CC1CCCC(NC(=O)COC(=O)c2cccc(NS(=O)(=O)/C=C/c3ccccc3)c2)C1C (stereo not given),.,.,46,.,.,.,40
Cc1cccc(NC(=O)CSc2nnc(-c3ccco3)c(-c3ccco3)n2)c1,.,.,.,.,/,.,/
O=C(CCn1c(=O)oc2ccccc21)Nc1cccc(Cl)c1,.,.,43,.,.,.,.
N#Cc1cccc(NC(=O)COC(=O)c2ccc[n+]([O-])c2)c1,.,.,.,.,.,.,/
N/C(Cc1cccc2ccccc12)=N\OC(=O)c1cccs1,.,.,.,.,.,.,/
SMILES,HTRA1 inhibitor,PAFAH1B2 inh,PAFAH2 FP inh,DAGLB inhibitor,pPAFAH inh,PAFAH1B3 inh,PAFAH2 FP conf
Cc1c(OCC(=O)N[C@@H](Cc2ccccc2)C(=O)O)ccc2c3c(c(=O)oc12)CCC3,.,.,.,.,.,.,/
Cc1ccc(NC(=O)c2cccc(NC3=NC4CS(=O)(=O)CC4S3)c2)cc1 (stereo not given),.,.,.,.,.,.,/
O=C1C=C(Nc2ccc(Cl)cc2Cl)CC(c2ccco2)C1 (stereo not given),.,.,44.9,.,.,.,37.1
COc1ccccc1C/C(N)=N/OC(=O)COc1cccc(C)c1C,.,.,.,.,.,.,/
O=C(COC(=O)C12CC3CC(CC(C3)C1)C2)NC12CC3CC(CC(C3)C1)C2,.,.,90,.,.,.,86
Cc1cccc(NC2=C(NC(=O)c3ccccc3)C(=O)c3ccccc3C2=O)c1,.,.,.,.,.,.,/
